Source: publication PMC12864922, “TDP-43 directly inhibits mRNA accumulation in neurites through modulation of mRNA stability”
Over roughly 9,900 sequences, “r (bound/input frequency ratio)” has its median near 0.7; the highest 2% begin near 6.5. Only a selection was taken, and the highest values are over-represented in it overall.

B1: ENSMUSG00000022095.37|Fam160b2|125:129 (ssRNA)
RNA: GGGAGUUCUACAGUCCGACGAUCGCUUCGAUAUCCGCAUGCUAACCUCACCUGUUGACCCCACGAGCUGAGGUUUCAAGGAGGUGCUGGCUCCUAAGGCAGUGGUAUUCUUGGAGCCUUUUAGAGGAGCUAGAGGAUGGCCAGUGAGCGCCUAGAUGCUGCCCUGCAACACAUGCGUGACUAUCUCUGCUAUAUUGUGACCAGGGCCACAACAUGAGACAACUCCAGGGGCCAGGGAGAUGAACUGCUGUCUUUGAGGCUGGCUAAAAAAACAAUCCAGUCCAGAGAGAUGGGGAGGGGGGGACUCUUGCGGUCGCACUAGUGUGGAAUUCUCGGGUGUCAAGG
B2: ENSMUSG00000032194.151|Kank2|256:260 (ssRNA)
RNA: GGGAGUUCUACAGUCCGACGAUCGCUUCGAUAUCCGCAUGCUAACUUCUAGAAAUACUUUCAGACCUACAGACAAAAAAGAAAAAAGGCCAUUCCGGAGUGACUCCCAGCAUCACAGCCCAGAACCUCCUCCUCAAAGGAGAGUAAACAGAGACUGUGAUACUGACCAAGUACAGGCGCUCGCUAUGAAGCCCAUAUGUUCCUGAUUAAGAGCUGGCUGGCCUCAGAGCACUCCCAGAACUAGCUUAAAGUGACAGGCUUUGCUGAAAUCCAAAGGGACAAAAGAGUAGUUUUAUGUUACACACUCUUGCGGUCGCACUAGUGUGGAAUUCUCGGGUGUCAAGG
B3: ENSMUSG00000029028.11|Lrrc47 (ssRNA)
RNA: GGGAGUUCUACAGUCCGACGAUCGCUUCGAUAUCCGCAUGCUACCUGAUCACCCUCCCUCCCCACGUGACUGUGGUCCGCUGACAGGCUCCUGUAGGUGUGGGUGUGCUGUAGGUGUCUGUGUGGGUGUGGGUGUGCUGUAGGUGUCUGUGUGGGUGUGGGUGUGCUAUAGGUAUCUGUGGGUGUGCUGUAGGUGUCUGUGUGGGUGUGCUGUAGGUGUCUGUGUAGGUGUGGGUGUGCUGUAGGUGUCUGUGUGGGUGUGCUAGGUGUCUGUAUAGGUGUGGGUGUGCUGUAGAUGUCUGUGCUCUUGCGGUCGCACUAGUGUGGAAUUCUCGGGUGUCAAGG
B4: ENSMUSG00000029028.11|Lrrc47|54:58;60:64;76:81;83:87;89:93;105:110;112:116;118:122;139:143;155:160;162:166;178:182;185:189;191:195;207:212;214:218;235:239;241:2 … (ssRNA)
RNA: GGGAGUUCUACAGUCCGACGAUCGCUUCGAUAUCCGCAUGCUACCUGAUCACCCUCCCUCCCCACGUGACUGUGGUCCGCUGACAGGCUCCUGUAGCACACGCACACCUGUAGGUGUCACACACGCACACGCACACCUGUAGGUGUCACACACGCACACGCACACCUAUAGGUAUCUGUGGCACACCUGUAGGUGUCACACACGCACACCUGUAGGUGUCACACAAGCACACGCACACCUGUAGGUGUCACACACGCACACCUAGGUGUCUGUAUAGCACACGCACACCUGUAGAUGUCUGUGCUCUUGCGGUCGCACUAGUGUGGAAUUCUCGGGUGUCAAGG
B5: ENSMUSG00000029028.13|Lrrc47|42:46;48:52;64:69;71:75;77:81;93:98;100:104;106:110;127:131;143:148;150:154;166:170;173:177;179:183;195:200;202:206;223:227;229:233 … (ssRNA)
RNA: GGGAGUUCUACAGUCCGACGAUCGCUUCGAUAUCCGCAUGCUACCCUCCCCACGUGACUGUGGUCCGCUGACAGGCUCCUGUAGCACACGCACACCUGUAGGUGUCACACACGCACACGCACACCUGUAGGUGUCACACACGCACACGCACACCUAUAGGUAUCUGUGGCACACCUGUAGGUGUCACACACGCACACCUGUAGGUGUCACACAAGCACACGCACACCUGUAGGUGUCACACACGCACACCUAGGUGUCUGUAUAGCACACGCACACCUGUAGAUGUCACACAAGCAUACGGUGCUCUUGCGGUCGCACUAGUGUGGAAUUCUCGGGUGUCAAGG
B6: ENSMUSG00000029028.12|Lrrc47|48:52;54:58;70:75;77:81;83:87;99:104;106:110;112:116;133:137;149:154;156:160;172:176;179:183;185:189;201:206;208:212;229:233;235:23 … (ssRNA)
RNA: GGGAGUUCUACAGUCCGACGAUCGCUUCGAUAUCCGCAUGCUACACCCUCCCUCCCCACGUGACUGUGGUCCGCUGACAGGCUCCUGUAGCACACGCACACCUGUAGGUGUCACACACGCACACGCACACCUGUAGGUGUCACACACGCACACGCACACCUAUAGGUAUCUGUGGCACACCUGUAGGUGUCACACACGCACACCUGUAGGUGUCACACAAGCACACGCACACCUGUAGGUGUCACACACGCACACCUAGGUGUCUGUAUAGCACACGCACACCUGUAGAUGUCACACAAGGUACUCUUGCGGUCGCACUAGUGUGGAAUUCUCGGGUGUCAAGG
B7: ENSMUSG00000029028.12|Lrrc47 (ssRNA)
RNA: GGGAGUUCUACAGUCCGACGAUCGCUUCGAUAUCCGCAUGCUACACCCUCCCUCCCCACGUGACUGUGGUCCGCUGACAGGCUCCUGUAGGUGUGGGUGUGCUGUAGGUGUCUGUGUGGGUGUGGGUGUGCUGUAGGUGUCUGUGUGGGUGUGGGUGUGCUAUAGGUAUCUGUGGGUGUGCUGUAGGUGUCUGUGUGGGUGUGCUGUAGGUGUCUGUGUAGGUGUGGGUGUGCUGUAGGUGUCUGUGUGGGUGUGCUAGGUGUCUGUAUAGGUGUGGGUGUGCUGUAGAUGUCUGUGUAGGUACUCUUGCGGUCGCACUAGUGUGGAAUUCUCGGGUGUCAAGG
B8: ENSMUSG00000029028.13|Lrrc47 (ssRNA)
RNA: GGGAGUUCUACAGUCCGACGAUCGCUUCGAUAUCCGCAUGCUACCCUCCCCACGUGACUGUGGUCCGCUGACAGGCUCCUGUAGGUGUGGGUGUGCUGUAGGUGUCUGUGUGGGUGUGGGUGUGCUGUAGGUGUCUGUGUGGGUGUGGGUGUGCUAUAGGUAUCUGUGGGUGUGCUGUAGGUGUCUGUGUGGGUGUGCUGUAGGUGUCUGUGUAGGUGUGGGUGUGCUGUAGGUGUCUGUGUGGGUGUGCUAGGUGUCUGUAUAGGUGUGGGUGUGCUGUAGAUGUCUGUGUAGGUAUGGGUGCUCUUGCGGUCGCACUAGUGUGGAAUUCUCGGGUGUCAAGG
B9: ENSMUSG00000034801.232|Sos2|152:160 (ssRNA)
RNA: GGGAGUUCUACAGUCCGACGAUCGCUUCGAUAUCCGCAUGCUAUAACUGUCUUUAAUCUCGUGUUAACUGAAAUUUUUGAAAAGUUUUUCCAGAUUAGUAAUAUUUAAACAGAAAAUACUUUAAAAAGCUUUAUUAAAUUUUUUAAUCAGGAUAAAGCUUUGCCAUUUGGAUACUAUCAUUCAAAGUGAUCAAGCAUACAUACUUAUGCUGAUAGUGCAGUAGCAGCCAUUGUAAAGUAGCCAAAAGCCACGUUGUUUAUCUACUGGUCUGUGGCCUUUUACUGUGCUUUGUAUCAGAGUUCUCUCUUGCGGUCGCACUAGUGUGGAAUUCUCGGGUGUCAAGG

These binders were tested against TDP-43 (Homo sapiens, UniProt Q13148 1-414) (assay: RNA Bind-n-Seq with designed 260-mer pool; 25 mM Tris-HCl, 150 mM KCl, 3 mM MgCl2, BSA (printed 500 mg/mL), 20 units/mL SUPERase IN; pH not stated; 500 nM RNA pool, 1 h, 4 C; TDP-43 5, 50, 500 nM; high values mean tight binding). Settings: protein: recombinant; tags: SBP (GST cleaved off with PreScission; pGEX-GST-SBP).
Chain of TDP-43 (Q13148 whole entry): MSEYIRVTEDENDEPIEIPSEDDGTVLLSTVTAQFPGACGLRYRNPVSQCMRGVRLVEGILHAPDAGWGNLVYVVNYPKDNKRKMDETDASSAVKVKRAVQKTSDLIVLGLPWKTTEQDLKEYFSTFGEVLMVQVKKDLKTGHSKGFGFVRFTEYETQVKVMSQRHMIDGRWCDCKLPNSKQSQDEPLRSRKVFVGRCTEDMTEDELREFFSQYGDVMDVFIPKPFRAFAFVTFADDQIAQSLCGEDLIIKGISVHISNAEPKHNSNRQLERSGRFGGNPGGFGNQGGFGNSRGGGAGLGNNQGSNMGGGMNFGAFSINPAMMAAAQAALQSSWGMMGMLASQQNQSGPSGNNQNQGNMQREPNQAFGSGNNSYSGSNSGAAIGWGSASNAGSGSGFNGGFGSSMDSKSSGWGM
Summary of the method: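 The incubation lasted 1 h at 4 °C and used 500 nM of an in vitro-transcribed 260-nt 3′ UTR oligo pool with recombinant SBP-tagged TDP-43 at 5, 50 or 500 nM immobilized on streptavidin beads. It took place in 25 mM Tris-HCl, 150 mM KCl, 3 mM MgCl2, BSA and SUPERase IN. Bound RNA was washed, eluted with biotin, converted to cDNA, PCR-amplified and sequenced to give R, each oligo's normalized abundance in the bound sample divided by that in input. Two independent protein batches provided the duplicates.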

| Binder | binding signal |
| --- | --- |
| B1 | 1.26 R (bound/input frequency ratio) |
| B2 | 0.163 R (bound/input frequency ratio) |
| B3 | 7.32 R (bound/input frequency ratio) |
| B4 | 1.45 R (bound/input frequency ratio) |
| B5 | 1.01 R (bound/input frequency ratio) |
| B6 | 1.21 R (bound/input frequency ratio) |
| B7 | 5.27 R (bound/input frequency ratio) |
| B8 | 7.14 R (bound/input frequency ratio) |
| B9 | 0.0144 R (bound/input frequency ratio) |
